Data as given in PubChem BioAssay AID1159580 (chemical genetic matrix, 2015).
Values joined by “and” are separate entries in the source; they are usually repeats but may differ in a detail not shown here. Identical values can stand only once. Screen size: about 5,500 compounds; about 2,000 (36%) were called active. Inconclusive results (about 18%) are left out. Cut-off read from the data, not from the text of the source: active = normalized growth mostly below about 0.91 (no sharp cut-off); inconclusive = no clear call, values can overlap the other calls; inactive = mostly above about 0.92. Some of the results follow.

Assay: chemical genetic growth profiling, strain panel (AID 1159580);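 note: tested at 20 µM; growth read once vehicle control cultures reached saturation at 30 °C; 1 = growth at the plate median or of vehicle wells; lower values mean less growth of the strain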
Conditions: S. cerevisiae deletion strains, growth OD

Measured: normalized growth

CC(=O)Oc1ccc2c(c1C(C)C)CCC1C(C)(C)CCC[C@]21C (stereo not given in full)
inactive: locus YAL013W, strain DEP1, hits give low values 1.02 | locus YAL021C, strain ccr4, hits give low values 0.996 | locus YAL026C, strain drs2, hits give low values 1.03 | locus YAL030W, strain snc1, hits give low values 1.01 | locus YBL061C, strain skt5, hits give low values 1.03 | locus YBR009C, strain hhf1, hits give low values 1.02 | locus YBR021W, strain FUR4, hits give low values 1.01 | locus YBR023C, strain chs3, hits give low values 1.03 | locus YBR171W, strain sec66, hits give low values 1.03 | locus YBR229C, strain ROT2, hits give low values 1.02 | locus YBR231C, strain swc5, hits give low values 1.03 | locus YBR279W, strain paf1, hits give low values 1.02 | locus YCL011C, strain gbp2, hits give low values 1.02 | locus YCL016C, strain dcc1, hits give low values 1.02 | locus YCL029C, strain bik1, hits give low values 0.997 | locus YCL061C, strain MRC1, hits give low values 1.01 | locus YCL069W, strain vba3, hits give low values 1.01 | locus YCR088W, strain abp1, hits give low values 1.02 | locus YDL005C, strain med2, hits give low values 1.02 | locus YDL035C, strain GPR1, hits give low values 1.03 | locus YDL040C, strain nat1, hits give low values 1 | locus YDL074C, strain BRE1, hits give low values 1.05 | locus YDL101C, strain DUN1, hits give low values 1.03 | locus YDL134C, strain PPH21, hits give low values 1.02 | locus YDL185W, strain tfp1, hits give low values 1 | locus YDL192W, strain arf1, hits give low values 1.01 | locus YDR001C, strain nth1, hits give low values 1.02 | locus YDR069C, strain doa4, hits give low values 1.02 | locus YDR101C, strain arx1, hits give low values 0.995 | locus YDR137W, strain rgp1, hits give low values 1.01 | locus YDR150W, strain NUM1, hits give low values 0.995 | locus YDR159W, strain sac3, hits give low values 1.06 | locus YDR162C, strain NBP2, hits give low values 1.02 | locus YDR195W, strain ref2 1.01 | locus YDR297W, strain sur2, hits give low values 1.01 | locus YDR318W, strain mcm21, hits give low values 0.996 | locus YDR334W, strain swr1, hits give low values 1.02 | locus YDR335W, strain msn5, hits give low values 1.02 | locus YDR388W, hits give low values 0.994 | locus YDR392W, strain spt3, hits give low values 0.997 | locus YDR502C, strain sam2, hits give low values 1.01 | locus YEL003W, strain gim4, hits give low values 1.02 | locus YEL037C, strain rad23, hits give low values 1.01 | locus YEL061C, strain CIN8 (second series), hits give low values 1.02 | locus YEL061C, strain CIN8, hits give low values 1.01 | locus YER015W, strain faa2, hits give low values 1.02 | locus YER016W, strain bim1, hits give low values 1.02 | locus YER110C, hits give low values 0.998 | locus YER111C, strain swi4, hits give low values 1.01 | locus YER155C, strain BEM2 (second series), hits give low values 1.04 | locus YER155C, strain BEM2, hits give low values 1.01 | locus YER167W, strain BCK2, hits give low values 1.01 | locus YFR010W, strain ubp6, hits give low values 1.04 | locus YGL078C, strain dbp3, hits give low values 1.01 | locus YGL086W, strain mad1, hits give low values 0.99 | locus YGL167C, strain pmr1, hits give low values 1.02 | locus YGL173C, strain kem1, hits give low values 1.02 | locus YGL227W, strain vid30, hits give low values 1.02 | locus YGL240W, strain doc1, hits give low values 1.02 | locus YGL248W, strain PDE1, hits give low values 1.02 | locus YGL253W, strain hxk2, hits give low values 1.03 | locus YGR135W, strain pre9, hits give low values 0.99 | locus YGR252W, strain gcn5, hits give low values 1.02 | locus YHR013C, strain ard1, hits give low values 1.04 | locus YHR027C, strain rpn1, hits give low values 1.02 | locus YHR030C, strain SLT2, hits give low values 0.969 | locus YHR079C, strain IRE1 (second series), hits give low values 0.985 | locus YHR079C, strain IRE1, hits give low values 0.973 | locus YHR094C, strain hxt1, hits give low values 1 | locus YHR129C, strain ARP1, hits give low values 1.01 | locus YHR142W, strain chs7, hits give low values 1.05 | locus YHR200W, strain rpn10, hits give low values 1 | locus YIL066C, strain RNR3, hits give low values 1.03 | locus YIL073C, strain SPO22, hits give low values 1.04 | locus YIL125W, strain kgd1, hits give low values 1 | locus YIR030C, strain dcg1, hits give low values 1 | locus YJL092W, strain hpr5, hits give low values 1.02 | locus YJL095W, strain BCK1 (second series), hits give low values 1.04 | locus YJL095W, strain BCK1, hits give low values 1.04 and 0.976 | locus YJL115W, strain asf1, hits give low values 1.04 | locus YJL129C, strain trk1, hits give low values 0.995 | locus YJL134W, strain LCB3, hits give low values 1.01 | locus YJL154C, strain vps35, hits give low values 1.01 | locus YJL164C, strain tpk1, hits give low values 1 | locus YJL166W, strain qcr8, hits give low values 1.03 | locus YJL168C, strain set2, hits give low values 0.996 | locus YJL187C, strain SWE1 (second series), hits give low values 1.02 | locus YJL187C, strain SWE1, hits give low values 1.01 | locus YJR043C, strain POL32, hits give low values 1.03 | locus YJR066W, strain TOR1, hits give low values 0.918 | locus YKL009W, strain mrt4, hits give low values 1.01 | locus YKL068W, hits give low values 0.997 | locus YKL085W, strain MDH1 (second series), hits give low values 1.01 | locus YKL085W, strain MDH1, hits give low values 1.01 | locus YKL160W, strain elf1, hits give low values 1.01 | locus YKR001C, strain vps1, hits give low values 1.01 | locus YKR026C, strain gcn3, hits give low values 1.03 | locus YKR091W, strain srl3, hits give low values 1.01 | locus YLL001W, strain dnm1, hits give low values 1 | locus YLL026W, hits give low values 1.02 | locus YLL041C, strain sdh2, hits give low values 1.02 | locus YLR027C, strain aat2, hits give low values 1.02 | locus YLR039C, strain RIC1, hits give low values 1.02 | locus YLR058C, strain SHM2, hits give low values 1.02 | locus YLR102C, strain apc9, hits give low values 0.999 | locus YLR113W, strain HOG1, hits give low values 1 | locus YLR221C, strain rsa3, hits give low values 1.02 | locus YLR258W, strain gsy2, hits give low values 1.01 | locus YLR262C, strain YPT6 (second series), hits give low values 1.01 | locus YLR262C, strain YPT6, hits give low values 1.06 | locus YLR268W, strain sec22, hits give low values 1 | locus YLR320W, strain mms22, hits give low values 1.04 | locus YLR330W, strain CHS5, hits give low values 1.01 | locus YLR342W, strain FKS1 (second series), hits give low values 1.01 | locus YLR342W, strain FKS1, hits give low values 1.02 | locus YLR357W, strain rsc2, hits give low values 1.04 | locus YLR370C, strain arc18, hits give low values 1.02 | locus YLR371W, strain rom2, hits give low values 0.99 | locus YLR384C, strain iki3, hits give low values 1.03 | locus YLR418C, strain cdc73, hits give low values 1 | locus YML016C, strain PPZ1, hits give low values 1.02 | locus YML032C, strain rad52, hits give low values 1.01 | locus YML120C, strain ndi1, hits give low values 1.01 | locus YML124C, strain tub3, hits give low values 1 | locus YMR058W, strain fet3, hits give low values 1.03 | locus YMR078C, strain ctf18, hits give low values 1 | locus YMR125W, strain sto1, hits give low values 1.03 | locus YMR129W, hits give low values 1.03 | locus YMR205C, strain PFK2, hits give low values 0.995 | locus YMR223W, strain ubp8, hits give low values 1.01 | locus YMR231W, strain pep5, hits give low values 1.01 | locus YMR263W, strain SAP30, hits give low values 1.02 | locus YMR307W, strain GAS1, hits give low values 1.02 | locus YNL067W, strain RPL9B, hits give low values 1.01 | locus YNL071W, strain lat1, hits give low values 1.01 | locus YNL128W, strain TEP1, hits give low values 1.02 | locus YNL153C, strain GIM3, hits give low values 1.02 | locus YNL183C, strain NPR1, hits give low values 0.928 | locus YNL209W, strain ssb2, hits give low values 1.02 | locus YNL233W, strain BNI4, hits give low values 1.02 | locus YNL248C, strain rpa49, hits give low values 1.02 | locus YNL250W, strain rad50, hits give low values 0.992 | locus YNL271C, strain bni1, hits give low values 0.996 | locus YNL298W, strain CLA4, hits give low values 1.01 | locus YNL307C, strain MCK1, hits give low values 1 | locus YNL322C, strain KRE1 (second series), hits give low values 1.01 | locus YNR049C, strain mso1, hits give low values 1.04 | locus YNR052C, strain pop2, hits give low values 0.995 | locus YOL012C, strain htz1 1.05 | locus YOL147C, strain pex11, hits give low values 0.999 | locus YOR001W, strain rrp6, hits give low values 1.02 | locus YOR061W, strain CKA2, hits give low values 1.02 | locus YOR069W, strain VPS5, hits give low values 1.01 | locus YOR070C, strain gyp1, hits give low values 1.02 | locus YOR080W, strain dia2, hits give low values 1.02 | locus YOR083W, strain WHI5, hits give low values 1.01 | locus YOR106W, strain vam3, hits give low values 1.02 | locus YOR136W, strain idh2, hits give low values 0.99 | locus YOR144C, strain elg1, hits give low values 0.996 | locus YOR184W, strain ser1, hits give low values 0.996 | locus YOR231W, strain MKK1, hits give low values 0.97 | locus YOR265W, strain rbl2, hits give low values 1.04 | locus YOR270C, strain vph1, hits give low values 1.01 | locus YOR290C, strain snf2, hits give low values 1 | locus YOR316C, strain cot1, hits give low values 0.998 | locus YPL051W, strain arl3, hits give low values 1.02 | locus YPL078C, strain atp4, hits give low values 1 | locus YPL106C, strain sse1, hits give low values 1.02 | locus YPL240C, strain hsp82, hits give low values 1.02 | locus YPL256C, strain CLN2, hits give low values 0.966 | locus YPR119W, strain clb2, hits give low values 0.992 | locus YPR141C, strain kar3, hits give low values 1 | locus YPR163C, strain tif3, hits give low values 0.996 | locus YPR167C, strain met16, hits give low values 0.995 | strain wtn01, hits give low values 1
